Test results as given in PMC7862700, “An all-to-all approach to the identification of sequence-specific readers for epigenetic DNA modifications on cytosine”.

How the values were obtained:
Test in all cases: DAPPL (digital affinity profiling via proximity ligation, sequencing); 10 mM Tris-HCl pH 7.5, 50 mM NaCl, 1 mM DTT, 4% glycerol, room temperature, 30 min; GST-TFs on glutathione beads, 16-mer random dsDNA library, 0.1% formaldehyde crosslink after washing; high values mean tight binding
Details in all cases: protein: recombinant; tags: N-terminal GST; dsDNA, one strand shown
FLI1 = molecular target: T1, FLI1 (Homo sapiens, UniProt Q01543 1-452)
T1 sequence: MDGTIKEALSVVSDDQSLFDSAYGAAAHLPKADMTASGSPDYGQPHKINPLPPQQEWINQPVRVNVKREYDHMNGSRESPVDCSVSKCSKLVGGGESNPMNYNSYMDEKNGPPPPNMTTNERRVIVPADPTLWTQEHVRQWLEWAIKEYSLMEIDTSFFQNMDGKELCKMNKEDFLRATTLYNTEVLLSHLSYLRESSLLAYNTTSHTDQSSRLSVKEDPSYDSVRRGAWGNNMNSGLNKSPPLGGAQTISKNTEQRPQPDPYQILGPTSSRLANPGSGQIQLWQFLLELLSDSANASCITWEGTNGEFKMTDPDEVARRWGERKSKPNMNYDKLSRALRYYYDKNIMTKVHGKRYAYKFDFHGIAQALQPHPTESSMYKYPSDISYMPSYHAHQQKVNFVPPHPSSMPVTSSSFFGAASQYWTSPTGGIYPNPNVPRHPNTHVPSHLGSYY
Outline: (§1)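 Binding signal is defined as a hexamer's read frequency for one factor over its frequency for the tag-only sample. To obtain reads, GST-fused human transcription factors were expressed in yeast, captured on glutathione beads, barcoded with DNA and pooled with that sample. Pools met 200 nmole of a 16-mer random double-stranded DNA library in Tris/NaCl/DTT/glycerol buffer for 30 min at room temperature before washing, 0.1% formaldehyde crosslinking, proximity ligation (BsaI/T4 ligase, 1 h, 37 °C), PCR and Illumina NextSeq500 sequencing.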

ELF1 = ELF1 (Homo sapiens, UniProt P32519 1-619)
Outline: as §1

EHF = molecular target: T2, EHF (Homo sapiens, UniProt Q9NZC4 1-300)
T2 sequence: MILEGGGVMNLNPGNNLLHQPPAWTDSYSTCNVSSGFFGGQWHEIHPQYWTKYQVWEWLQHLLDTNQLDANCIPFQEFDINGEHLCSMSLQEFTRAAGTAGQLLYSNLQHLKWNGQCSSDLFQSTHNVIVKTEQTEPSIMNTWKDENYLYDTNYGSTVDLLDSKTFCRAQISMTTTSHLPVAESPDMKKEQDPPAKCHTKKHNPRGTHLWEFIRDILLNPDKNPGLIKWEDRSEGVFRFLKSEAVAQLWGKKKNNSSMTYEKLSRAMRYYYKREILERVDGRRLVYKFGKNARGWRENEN
Outline: as §1

ELK3 = molecular target: T3, ELK3 (Homo sapiens, UniProt P41970 1-407)
T3 sequence: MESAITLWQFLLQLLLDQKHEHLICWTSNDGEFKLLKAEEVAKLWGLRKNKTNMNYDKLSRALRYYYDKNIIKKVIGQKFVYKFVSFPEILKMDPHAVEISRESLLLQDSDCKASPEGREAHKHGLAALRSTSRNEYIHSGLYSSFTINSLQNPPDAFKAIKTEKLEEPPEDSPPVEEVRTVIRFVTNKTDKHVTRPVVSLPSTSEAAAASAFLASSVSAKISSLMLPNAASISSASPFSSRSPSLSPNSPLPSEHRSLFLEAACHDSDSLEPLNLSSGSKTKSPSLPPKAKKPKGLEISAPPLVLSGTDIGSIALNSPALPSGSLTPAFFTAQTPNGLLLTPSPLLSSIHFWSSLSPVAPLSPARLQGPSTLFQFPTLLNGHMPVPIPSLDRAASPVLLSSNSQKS
Outline: as §1

SPIC = molecular target: T4, SPIC (Homo sapiens, UniProt Q8N5J4 1-248)
T4 sequence: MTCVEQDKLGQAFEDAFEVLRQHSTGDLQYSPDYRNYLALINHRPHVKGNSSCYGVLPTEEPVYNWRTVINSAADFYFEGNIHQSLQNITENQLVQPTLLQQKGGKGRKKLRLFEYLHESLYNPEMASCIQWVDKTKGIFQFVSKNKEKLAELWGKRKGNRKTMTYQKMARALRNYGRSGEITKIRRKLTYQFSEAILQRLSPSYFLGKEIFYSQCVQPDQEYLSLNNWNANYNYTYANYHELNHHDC
Outline: as §1

ELF4 = ELF4 (Homo sapiens, UniProt Q99607 1-663)
Outline: as §1

ETV2 = molecular target: T5, ETV2 (Homo sapiens, UniProt O00321 1-342)
T5 sequence: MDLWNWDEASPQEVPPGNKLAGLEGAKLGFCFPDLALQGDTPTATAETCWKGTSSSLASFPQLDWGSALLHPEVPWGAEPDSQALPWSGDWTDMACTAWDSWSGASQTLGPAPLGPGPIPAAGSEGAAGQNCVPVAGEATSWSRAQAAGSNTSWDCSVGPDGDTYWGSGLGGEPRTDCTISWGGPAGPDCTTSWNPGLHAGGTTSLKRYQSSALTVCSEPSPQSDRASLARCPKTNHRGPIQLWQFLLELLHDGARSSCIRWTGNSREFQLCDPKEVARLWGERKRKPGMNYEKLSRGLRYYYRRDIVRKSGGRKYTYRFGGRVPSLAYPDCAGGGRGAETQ
Outline: as §1

ELF3 = molecular target: T6, ELF3 (Homo sapiens, UniProt P78545 1-371)
T6 sequence: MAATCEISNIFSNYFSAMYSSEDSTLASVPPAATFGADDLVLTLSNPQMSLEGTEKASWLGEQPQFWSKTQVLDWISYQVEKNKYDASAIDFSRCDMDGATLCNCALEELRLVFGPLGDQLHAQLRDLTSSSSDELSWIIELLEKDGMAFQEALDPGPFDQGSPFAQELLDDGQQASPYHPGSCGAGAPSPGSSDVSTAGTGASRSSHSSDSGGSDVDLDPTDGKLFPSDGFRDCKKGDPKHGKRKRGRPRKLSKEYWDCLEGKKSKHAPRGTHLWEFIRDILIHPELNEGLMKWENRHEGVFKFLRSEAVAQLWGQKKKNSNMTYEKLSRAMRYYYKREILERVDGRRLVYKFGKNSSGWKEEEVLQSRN
Outline: as §1

ETV1 = ETV1 (Homo sapiens, UniProt P50549 1-477)
Outline: as §1

ERF = molecular target: T7, ERF (Homo sapiens, UniProt P50548 1-548)
T7 sequence: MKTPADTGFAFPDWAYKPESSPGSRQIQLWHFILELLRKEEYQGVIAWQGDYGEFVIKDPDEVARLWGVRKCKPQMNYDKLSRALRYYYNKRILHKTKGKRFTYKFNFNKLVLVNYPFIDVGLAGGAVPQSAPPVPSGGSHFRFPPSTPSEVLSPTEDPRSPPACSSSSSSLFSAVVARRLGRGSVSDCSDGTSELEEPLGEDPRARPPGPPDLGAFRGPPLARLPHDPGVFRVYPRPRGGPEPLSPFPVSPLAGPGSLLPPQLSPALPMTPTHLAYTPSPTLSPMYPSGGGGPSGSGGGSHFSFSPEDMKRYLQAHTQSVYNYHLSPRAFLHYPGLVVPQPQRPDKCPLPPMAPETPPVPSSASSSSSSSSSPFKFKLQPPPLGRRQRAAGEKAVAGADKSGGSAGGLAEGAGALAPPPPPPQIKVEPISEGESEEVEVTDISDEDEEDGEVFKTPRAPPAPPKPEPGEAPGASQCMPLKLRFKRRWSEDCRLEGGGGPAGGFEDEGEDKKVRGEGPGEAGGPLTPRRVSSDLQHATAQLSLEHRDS
Outline: as §1

ETV7 = molecular target: T8, ETV7 (Homo sapiens, UniProt Q9Y603 1-341)
T8 sequence: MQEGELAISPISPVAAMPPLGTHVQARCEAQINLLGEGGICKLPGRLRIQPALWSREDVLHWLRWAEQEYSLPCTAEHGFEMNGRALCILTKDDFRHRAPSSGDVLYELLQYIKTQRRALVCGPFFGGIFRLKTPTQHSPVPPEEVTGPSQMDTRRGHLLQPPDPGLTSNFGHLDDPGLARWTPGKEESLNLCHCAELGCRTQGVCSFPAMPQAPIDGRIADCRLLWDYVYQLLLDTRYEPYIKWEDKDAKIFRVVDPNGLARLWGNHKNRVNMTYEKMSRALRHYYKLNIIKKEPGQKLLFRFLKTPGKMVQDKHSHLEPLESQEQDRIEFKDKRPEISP
Outline: as §1

ETV3 = molecular target: T9, ETV3 (Homo sapiens, UniProt P41162-2 1-143)
T9 sequence: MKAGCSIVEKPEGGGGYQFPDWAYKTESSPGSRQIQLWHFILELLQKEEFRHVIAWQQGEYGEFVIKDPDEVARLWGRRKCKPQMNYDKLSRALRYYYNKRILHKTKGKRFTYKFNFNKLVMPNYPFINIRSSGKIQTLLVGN
Outline: as §1

SPIB = SPIB (Homo sapiens, UniProt Q01892 1-262)
Outline: as §1

ETV6 = ETV6 (Homo sapiens, UniProt P41212 1-452)
Outline: as §1

Chain of ELF4 (Q99607 whole entry): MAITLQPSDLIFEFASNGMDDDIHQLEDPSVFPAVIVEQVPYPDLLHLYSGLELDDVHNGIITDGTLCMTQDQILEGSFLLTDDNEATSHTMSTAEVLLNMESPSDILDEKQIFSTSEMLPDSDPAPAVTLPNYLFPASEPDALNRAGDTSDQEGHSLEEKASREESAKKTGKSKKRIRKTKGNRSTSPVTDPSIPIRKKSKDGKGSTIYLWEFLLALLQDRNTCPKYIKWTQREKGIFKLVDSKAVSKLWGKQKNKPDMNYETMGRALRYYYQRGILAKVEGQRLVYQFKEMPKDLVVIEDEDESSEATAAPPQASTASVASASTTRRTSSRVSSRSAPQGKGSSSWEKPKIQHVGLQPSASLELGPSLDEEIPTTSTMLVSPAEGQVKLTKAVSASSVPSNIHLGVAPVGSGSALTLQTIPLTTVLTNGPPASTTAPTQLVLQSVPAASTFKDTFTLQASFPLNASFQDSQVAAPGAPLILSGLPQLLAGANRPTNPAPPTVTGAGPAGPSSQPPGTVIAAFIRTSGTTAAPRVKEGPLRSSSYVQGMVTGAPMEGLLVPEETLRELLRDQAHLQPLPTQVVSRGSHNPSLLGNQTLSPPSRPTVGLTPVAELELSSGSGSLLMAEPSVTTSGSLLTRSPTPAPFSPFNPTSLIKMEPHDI
Chain of ELF1 (P32519 whole entry): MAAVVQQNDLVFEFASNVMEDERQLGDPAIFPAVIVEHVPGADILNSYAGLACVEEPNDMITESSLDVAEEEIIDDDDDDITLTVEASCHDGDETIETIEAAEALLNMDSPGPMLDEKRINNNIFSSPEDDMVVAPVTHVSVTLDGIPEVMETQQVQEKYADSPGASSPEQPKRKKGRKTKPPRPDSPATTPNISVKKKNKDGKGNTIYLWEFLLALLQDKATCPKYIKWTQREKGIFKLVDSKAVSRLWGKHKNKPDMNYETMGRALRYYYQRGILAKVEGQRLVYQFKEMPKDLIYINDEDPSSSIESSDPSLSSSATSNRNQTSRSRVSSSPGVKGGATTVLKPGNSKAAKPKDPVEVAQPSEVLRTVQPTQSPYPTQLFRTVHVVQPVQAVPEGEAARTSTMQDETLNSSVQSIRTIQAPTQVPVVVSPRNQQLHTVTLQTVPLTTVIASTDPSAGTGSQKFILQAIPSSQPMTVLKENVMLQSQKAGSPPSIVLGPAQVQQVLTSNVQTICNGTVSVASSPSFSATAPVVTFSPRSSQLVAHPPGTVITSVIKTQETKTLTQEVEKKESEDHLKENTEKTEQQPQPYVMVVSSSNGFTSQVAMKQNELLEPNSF
Chain of SPIB (Q01892 whole entry): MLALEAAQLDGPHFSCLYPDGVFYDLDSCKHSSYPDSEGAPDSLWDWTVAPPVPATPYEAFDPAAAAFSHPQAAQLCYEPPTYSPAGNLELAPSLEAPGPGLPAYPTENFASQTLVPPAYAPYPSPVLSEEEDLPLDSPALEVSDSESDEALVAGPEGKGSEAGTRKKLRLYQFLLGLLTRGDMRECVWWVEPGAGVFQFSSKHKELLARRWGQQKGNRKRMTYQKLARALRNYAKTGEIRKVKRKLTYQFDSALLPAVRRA
Chain of ETV6 (P41212 whole entry): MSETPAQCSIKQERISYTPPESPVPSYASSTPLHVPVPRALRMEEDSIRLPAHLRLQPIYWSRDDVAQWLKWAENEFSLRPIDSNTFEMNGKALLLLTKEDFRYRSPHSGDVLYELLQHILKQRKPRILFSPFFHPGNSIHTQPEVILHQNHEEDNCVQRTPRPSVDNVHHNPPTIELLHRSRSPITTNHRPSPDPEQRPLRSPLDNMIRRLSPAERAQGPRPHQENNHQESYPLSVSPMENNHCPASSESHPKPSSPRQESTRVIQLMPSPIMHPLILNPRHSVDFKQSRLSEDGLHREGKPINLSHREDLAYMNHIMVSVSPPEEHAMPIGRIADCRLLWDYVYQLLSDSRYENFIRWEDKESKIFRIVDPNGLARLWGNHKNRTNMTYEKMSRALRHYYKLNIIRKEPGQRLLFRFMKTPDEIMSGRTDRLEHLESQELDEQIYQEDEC
Chain of ETV1 (P50549 whole entry): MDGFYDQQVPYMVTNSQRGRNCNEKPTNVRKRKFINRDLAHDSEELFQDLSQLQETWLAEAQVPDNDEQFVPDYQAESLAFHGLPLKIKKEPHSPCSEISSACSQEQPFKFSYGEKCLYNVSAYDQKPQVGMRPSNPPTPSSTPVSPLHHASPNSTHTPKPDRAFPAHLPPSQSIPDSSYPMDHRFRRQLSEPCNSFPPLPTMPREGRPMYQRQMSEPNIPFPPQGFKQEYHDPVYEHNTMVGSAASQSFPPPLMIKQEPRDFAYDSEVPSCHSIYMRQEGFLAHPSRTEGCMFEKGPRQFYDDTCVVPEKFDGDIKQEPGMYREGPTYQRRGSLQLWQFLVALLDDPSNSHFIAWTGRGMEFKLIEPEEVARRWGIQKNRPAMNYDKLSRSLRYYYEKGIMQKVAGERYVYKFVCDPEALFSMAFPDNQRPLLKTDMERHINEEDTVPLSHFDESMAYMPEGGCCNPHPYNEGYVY

Sequence	binding signal (FLI1)	binding signal (ELF1)	binding signal (EHF)	binding signal (ELK3)	binding signal (SPIC)	binding signal (ELF4)	binding signal (ETV2)	binding signal (ELF3)	binding signal (ETV1)	binding signal (ERF)	binding signal (ETV7)	binding signal (ETV3)	binding signal (SPIB)	binding signal (ETV6)
ACTCGG	1.07 fold enrichment (6-mer frequency, TF over GST control)	1.07 fold enrichment (6-mer frequency, TF over GST control)	1.04 fold enrichment (6-mer frequency, TF over GST control)	1.06 fold enrichment (6-mer frequency, TF over GST control)	1.08 fold enrichment (6-mer frequency, TF over GST control)	1.02 fold enrichment (6-mer frequency, TF over GST control)	1.03 fold enrichment (6-mer frequency, TF over GST control)	1.03 fold enrichment (6-mer frequency, TF over GST control)	1.03 fold enrichment (6-mer frequency, TF over GST control)	1.04 fold enrichment (6-mer frequency, TF over GST control)	1.06 fold enrichment (6-mer frequency, TF over GST control)	1.04 fold enrichment (6-mer frequency, TF over GST control)		
AATGTG	1.04 fold enrichment (6-mer frequency, TF over GST control)	1 fold enrichment (6-mer frequency, TF over GST control)			1.02 fold enrichment (6-mer frequency, TF over GST control)	1.03 fold enrichment (6-mer frequency, TF over GST control)		1.07 fold enrichment (6-mer frequency, TF over GST control)		1.01 fold enrichment (6-mer frequency, TF over GST control)	1.02 fold enrichment (6-mer frequency, TF over GST control)		1 fold enrichment (6-mer frequency, TF over GST control)	1.01 fold enrichment (6-mer frequency, TF over GST control)
